# Sampled rows, rich in hits. Any-hit rate of the full collection: about 3.4%.
# GPR151 activ: activates the human receptor GPR151; Q8TDV0; PathHunter beta-arrestin GPR151 cells, luminescence; activation, % at 11.2 µM; hit rate 1% among 650,000; AID 1508602; in the data active means activation above about 4.9%;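 further: 0% = median of compound wells and 100% = cells with positive control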
# FBW7 activator: activators of human E3 ligase FBW7. Q969H0. hit rate 0.13% among 650,000. AlphaScreen FBW7–phospho-cyclin E peptide binding, activator screen. normalized activity (activation), % at 26.1 µM; in the data active means normalized activity above about 1.9%;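 further: purified mutant Fbw7 with reduced substrate affinity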
# MITF primary: blocks human microphthalmia-associated transcription factor; O75030; AlphaScreen MITF homodimerization, bead proximity signal; inhibition, % at 2.6 µM; hit rate 0.91% among 650,000; in the data active means inhibition above about 50%;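 further: 0% = vehicle wells with protein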
# TEAD-YAP inh: TEAD-YAP interaction inhibition; HEK-TIYL cells, TEAD-Gal4/YAP UAS-luciferase luminescence; inhibition, % at 9.12 µM; hit rate 1.4% among 640,000; in the data active means inhibition above about 32%;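 further: 0% = median of test compound wells and 100% = reference inhibitor wells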
# MITF confirm: confirmation of human MITF inhibitors; shares compounds with MITF primary; AlphaScreen MITF homodimerization, biotin/His-MITF beads; inhibition, % at 2.6 µM; hit rate 16% among 4,700;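 active means inhibition above a cutoff derived from the DMSO control wells, cut at about 28% in these data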;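 further: 0% = MITF dimer wells with DMSO only; inhibitors lower the bead chemiluminescence by keeping MITF from dimerizing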
# AlphaScreen intf2: counter-screen: compounds optically interfering with AlphaScreen | LysRS AlphaScreen counterscreen, signal interference, triplicate | shares compounds with MITF primary | hit rate 7.6% among 4,700 | inhibition, % at 2.6 µM | AID 1259376;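 active means inhibition above a cutoff derived from the DMSO control wells, cut at about 30% in these data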
# An asterisk follows results filed as active; . = no result shown.
SMILES,GPR151 activ,FBW7 activator,MITF primary,TEAD-YAP inh,MITF confirm,AlphaScreen intf2
O=C1CCCN1CCCn1c(=S)[nH]c2cc3ccccc3cc2c1=O,-1,0,66*,1,0,17
O=C1CCCN1CCCNc1nc(N2CCc3ccccc3C2)nc2c1ncn2CCN1CCCC1=O,-1,0,-3,11,.,.
O=C(Cc1ccccc1)N1CCC(N2CCN(Cc3ccccc3)CC2)CC1,1,0,66*,6,2,9
O=C(CNCc1cccnc1)N(c1ccccc1)c1ccccc1,1,0,95*,-5,8,17
Cc1ccc(NC(=S)NC(=O)C(=O)Nc2ccccc2)cc1,1,0,12,-5,.,.
CCN(CC)c1ccc(/C=N\NC(=O)c2ccc(O)cc2)c(O)c1,0,0,16,-7,.,.
CCCN1CCC(N2CCN(S(C)(=O)=O)CC2)CC1,-1,0,68*,-3,2,16
CCc1ccccc1OCCOCCN1CCN(C)CC1,-2,0,58*,3,2,0
O=[N+]([O-])c1ccccc1OCCCn1cnc2ccccc21,1,0,60*,-72,11,13
CN(C)CCNc1ncnc2sccc12,0,0,86*,-3,0,7
Cc1cc(C)n2nc(C(=O)Nc3ccc(Br)c(C)c3)nc2n1,-2,1,51*,-48,-7,-8
CC(=O)N1CCSc2cc(S(=O)(=O)Nc3ccc(C(C)C)cc3)ccc21,0,0,-10,-10,.,.
Cc1cc(C)cc(NC(=O)C2CCN(S(=O)(=O)c3ccc4c(c3)OCC(=O)N4)CC2)c1,0,0,8,-6,.,.
CCOC(=O)c1c(NC(=O)C23CC4CC(CC(C4)C2)C3)sc(C(=O)Nc2cccc(Cl)c2C)c1C,0,0,13,-1,.,.
Cc1nc(Nc2ccccc2F)c2cc(C)sc2n1,-2,0,4,-8,.,.
O=C(CN1CCN(Cc2cccc3ccccc23)CC1)c1ccco1,-1,0,67*,-1,6,10
c1ccc(-c2ccccc2OCCN2CCOCC2)cc1,1,0,78*,-2,6,4
CCC(=O)c1ccccc1OCCN1CCN(Cc2ccccc2)CC1,1,0,66*,14,7,3
O=C1CC(c2cccc3ccccc23)C2=C(CCCC2=O)N1 (stereo unspecified),-1,0,3,-1,.,.
CC(=O)c1cc(Br)ccc1OCc1ccc(C#N)cc1,0,1,11,-9,.,.
O=C(c1cccnc1)N1CCN(Cc2cccc3ccccc23)CC1,0,-1,51*,-4,-12,-8
Fc1cccc(CN2CCN(C3CCCCC3)CC2)c1,0,0,72*,10,7,12
COc1cccc(CN2CCCC(C(=O)N3CCCCC3)C2)c1 (stereo unspecified),-1,0,69*,9,-13,-3
O=C(CSc1ccccc1C(=O)O)Nc1nccs1,-1,0,7,5,.,.
CCc1ccc(CN2CCN(Cc3ccc(OC)c(OCc4ccccc4)c3)CC2)cc1,-1,0,74*,-1,3,1
SMILES,GPR151 activ,FBW7 activator,MITF primary,TEAD-YAP inh,MITF confirm,AlphaScreen intf2
COc1cc(CNCc2ccncc2)cc(OC)c1OC,-1,0,58*,-1,-1,-5
C=CCNC(=O)C1CCCN1C(=O)NC1CCCCC1 (stereo unspecified),1,0,66*,9,5,10
O=S(=O)(c1ccc(Cl)cc1)N1CCN(Cc2cccc(Br)c2)CC1,1,0,51*,6,11,8
O=[N+]([O-])c1cc(CN2CCOCC2)c2cccnc2c1O,-1,0,106*,13,107*,99*
CSc1ccc(CN2CCN(S(=O)(=O)c3ccccc3[N+](=O)[O-])CC2)cc1,-2,0,57*,-1,10,17
FC(F)(F)c1cc(-c2cnn3c(NC4CCCNC4)ccnc23)cc(C(F)(F)F)c1 (stereo unspecified),2,0,-16,2,.,.
CC1CCCC(NC(=O)CN(C)S(=O)(=O)c2cccc3cccnc23)C1C (stereo unspecified),0,1,64*,-4,10,10
CCC(=O)c1ccccc1OCCCCN1CCN(CC)CC1,4,0,60*,8,18,13
Cc1nc(N2CCOCC2)c2ccsc2n1,-1,0,82*,0,0,-6
COc1ccc2nc3sc(C(=O)N4CCN(c5ccccc5OC)CC4)c(N)c3cc2c1,-1,0,0,-2,.,.
CC1=C(C(=O)N2CCOCC2)C(c2ccc(C)cc2)NC(=S)N1 (stereo unspecified),-1,0,70*,-8,9,16
c1ccc(-c2nc(NCCCn3ccnc3)cc(-c3ccncc3)n2)nc1,-1,-1,26,6,.,.
COc1ccc(N2CCN(C3CCCN(C(=O)/C=C/c4ccncc4)C3)CC2)cc1 (stereo unspecified),-2,0,14,8,.,.
O=C(c1ccccc1[N+](=O)[O-])n1cnc2ccccc21,1,0,56*,4,-3,12
CCOC(=O)C1=C(C)N=c2s/c(=C\c3ccc(OCc4ccc(Cl)cc4Cl)c(OC)c3)c(=O)n2C1c1ccc2c(c1)OCO2 (stereo unspecified),0,0,-2,5,.,.
COc1ccc(C(NC(=O)c2cccc(OC)c2)c2cc(Cl)c3cccnc3c2O)cc1 (stereo unspecified),-1,0,10,1,.,.
COc1ccc(-c2cc(NCc3cccc(C(F)(F)F)c3)nc(N)n2)cc1,0,0,9,3,.,.
CCCc1[nH]nc2c1C(c1ccc(OC)cc1OC)C(C#N)=C(N)O2 (stereo unspecified),-1,0,61*,-1,11,17
CCOC(CCCNc1ncnc2sccc12)OCC,2,0,6,25,.,.
CC(=O)Nc1ncc(Cc2cc(Cl)ccc2Cl)s1,2,0,3,19,.,.
COCCN(Cc1cccc(OC)c1)C(=O)c1nc2ccc(-c3cn[nH]c3)cc2s1,1,0,4,-9,.,.
Cc1cccc(-n2nc3c(c2NC(=O)c2ccc(C)c(C)c2)CSC3)c1,-1,0,-4,1,.,.
CCc1ccc(CN2CCN(C3CCN(Cc4ccccc4)CC3)CC2)cc1,-1,0,55*,6,-9,0
c1ccc(-c2ccc(OCCCn3cncn3)cc2)cc1,0,0,61*,-27,7,12
CCCOC(=O)c1ccc(Br)c([N+](=O)[O-])c1,1,0,-1,8,.,.
Cc1nc(NCCC2=CCCCC2)c2c3c(sc2n1)CCCC3,-1,0,0,-38,.,.
CCCCOC(=O)c1ccc(NC(NC(=O)c2cccs2)C(=O)c2ccc(C)cc2)cc1 (stereo unspecified),-1,0,3,-3,.,.
COC(=O)c1c(NC(=O)CCN2CCN(C)CC2)sc2c1CCC2,1,0,90*,5,5,7
CCOC(=O)CSc1nc2ccccc2c(=O)n1-c1ccccc1,0,0,20,7,.,.
COCCCNCCCOc1ccc(C(C)C)c(C)c1,-2,0,59*,-5,2,18

# Compound activity from PubChem.
